According to PubChem BioAssay (EPA / NIEHS):
Inconclusive results are not listed. Calls of active or inactive are those of the source. How the source made its calls: active means hit-call score of the fitted dose curve at least 0.9, where 1 is the maximum; inconclusive means response in the unintended direction; inactive means score below 0.9.

These molecules were tested on ABC Transporter (ABCB1), ABCB1 (gene 5243) (assay: CLD_ABCB1_48hr: CellzDirect (CLD) Gene Expression Assay for ABC Transporter (ABCB1) at 48 hours (AID 2283695);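 on AC50: potency for induction meaning increase of mRNA over DMSO vehicle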).
Experimental: CLD_48hr is a cell-based, multiplexed-readout assay that uses hepatocyte, a human liver primary cell, with measurements taken at 48 hours after chemical dosing in a 96-well plate.CLD_ABCB1_48hr is one of 16 assay component(s) measured or calculated from the CLD_48hr assay. It is designed to make measurements of mRNA induction, a form of inducible reporter, as detected with chemiluminescence signals by Quantitative Nuclease Protection Assay (qNPA) technology.Data from the assay component CLD_ABCB1_48hr was analyzed at the endpoint, CLD_ABCB1_48hr, in the positive analysis fitting direction relative to DMSO as the negative control and baseline of activity. Using a type of inducible reporter, gain-of-signal activity can be used to understand changes in the reporter gene as they relate to the gene ABCB1. Furthermore, this assay endpoint can be referred to as a primary readout. To generalize the intended target to other relatable targets, this assay endpoint is annotated to the transporter intended target family, where subfamily is ABC transporter.
Human hepatocyte cultures were treated daily for two consecutive days with fresh dosing solutions containing appropriate concentrations of the 320 ToxCast chemicals (chemical identities were blinded to CellzDirect and other ToxCast collaborators), vehicle control (0.2% DMSO), and positive control inducers as summarized in Table 1. Due to the large number of treatment groups and chemicals examined, the ToxCast chemicals were divided into two groups (spanning two independent cultures of hepatocytes from separate donor preparations (Hu778: ToxCast plates 1 and 2; Hu776: ToxCast plates 3 and 4). Each preparation of human hepatocyte cultures was treated with respective vehicle control, medium only control, set of six positive controls/reference chemicals for the five hepatic receptor pathways, and a subset of eight of the ToxCast chemicals (indoxacarb, pyrithiobac-sodium, norflurazon, cyhalofop-butyl, methomyl, thiram, acetochlor, and propiconazole). These replicate data, coupled with internal replicates designed within the blinded ToxCast chemical library, provided additional data to evaluate interindividual differences between hepatocyte preparations and their potential impact on chemical profiles.Cell morphology and integrity were evaluated using phase-contrast microscopy as an indicator of hepatocyte cell health (Tyson & Green, 1987). Cultures for each treatment group (i.e., media, vehicle [0.2% DMSO], positive control inducers [multiple concentrations], and the ToxCast chemicals [multiple concentrations]) were observed and cell morphology was assessed relative to vehicle control cultures at each harvest time point (0, 6, 24, or 48 h). […] Images were evaluated at the conclusion of the study to assess changes in cell integrity and account for the effects of chemical exposure on uncharacteristic changes in concentration-dependent gene expression profiles. The results from these determinations of apparent cytotoxicity were annotated (yes/no) alongside the corresponding qNPA data for reference.At the conclusion of each treatment period, hepatocyte cultures (96-well) were washed with 1 volume of HBSS, lysed by addition of 25 ul ArrayPlate lysis buffer (HTG, Tucson, AZ), and 70 ul/well of Denaturation Oil, denatured by incubation at 95C for 10 min, and frozen at approximately -70C until analysis by nuclease protection assay (qNPA) (Roberts et al., 2007). For qNPA analysis, cell lysates were thawed at 50C for approximately 30 min, qNPA probes were added, and samples were incubated at 95C for 10 min to begin the detection process by denaturing the target RNA, dissociating the duplexes and secondary structure hybridization. At the conclusion of the hybridization period, S1 nuclease reagent was added to each sample to digest all nonprotected nucleotides at 50C for 60-90 min. […]

SMILES | outcome | AC50
OB(O)O | inactive | –
CCC(O)=C1C(=O)CC(C(=O)O)CC1=O (stereo not given) | inactive | –
COC(=O)CSc1cc(N=c2sc(=O)n3n2CCCC3)c(F)cc1Cl | inactive | –
CCCCOC(=O)C(C)Oc1ccc(Oc2ccc(C(F)(F)F)cn2)cc1 (stereo not given) | inactive | –
CCN(CC)C(=O)c1cccc(C)c1 | inactive | –
N#CSCSc1nc2ccccc2s1 | inactive | –
S=C(S)NCCNC(=S)S.[Mn+2].[S-]C([S-])=NCCN=C([S-])[S-].[Zn+2] | – | 1060 nM (active)
Cc1nn(C)c(Oc2ccccc2)c1C=NOCc1ccc(C(=O)OC(C)(C)C)cc1 | inactive | –
COC(=O)c1ccc(CNS(C)(=O)=O)cc1S(=O)(=O)NC(=O)Nc1nc(OC)cc(OC)n1 | inactive | –
COC(=O)c1c(Cl)nn(C)c1S(=O)(=O)NC(=O)Nc1nc(OC)cc(OC)n1 | inactive | –
CCCOC(=O)c1ccc(C(=O)OCCC)nc1 | inactive | –
C=CCOC(Cn1ccnc1)c1ccc(Cl)cc1Cl (stereo not given) | – | 36900 nM (active)
COCCO | inactive | –
CCNc1nc(N)nc(Cl)n1 | inactive | –
CCOC(=O)COc1cc(-n2ncc(C(F)(F)F)c(C)c2=O)c(F)cc1Cl | inactive | –
COc1c(Cl)ccc(Cl)c1C(=O)O | inactive | –
CCOC(=O)C(C)Oc1ccc(Oc2nc3ccc(Cl)cc3o2)cc1 (stereo not given) | inactive | –
CCCCC(CC)CN1C(=O)C2C3C=CC(C3)C2C1=O (stereo not given) | inactive | –

SMILES | outcome | AC50
COC(=O)c1ccc(I)cc1S(=O)(=O)NC(=O)Nc1nc(C)nc(OC)n1 | inactive | –
CCCCCCC(C)OC(=O)COc1nc(F)c(Cl)c(N)c1Cl (stereo not given) | inactive | –
CC(C)(C)[C@@H](O)[C@@H](Cc1ccc(Cl)cc1)n1cncn1 | inactive | –
CCC(C)OC(=O)N1CCCCC1CCO (stereo not given) | inactive | –
S=C([S-])NCCNC(=S)[S-].[Mn+2] | – | 1900 nM (active)
CCOC(=O)C(C)Oc1ccc(Oc2cnc3cc(Cl)ccc3n2)cc1 (stereo not given) | inactive | –
CCCN(CCC)C(=O)SCC | inactive | –
CCCCCOC(=O)COc1cc(N2C(=O)C3=C(CCCC3)C2=O)c(F)cc1Cl | inactive | –
CCCOC(=O)NCCCN(C)C | inactive | –
CCOC(=O)NCCOc1ccc(Oc2ccccc2)cc1 | inactive | –
C#CCOC(=O)[C@@H](C)Oc1ccc(Oc2ncc(Cl)cc2F)cc1 | inactive | –
CCSC(=O)N(CC(C)C)CC(C)C | inactive | –
CCCCC(CC)COC(=O)c1ccccc1C(=O)O (stereo not given) | inactive | –
O=C(O)C1(C(=O)Nc2ccc(Cl)cc2Cl)CC1 | inactive | –
CCCN(CCC)c1c([N+](=O)[O-])cc(C(F)(F)F)c(N)c1[N+](=O)[O-] | inactive | –
O=C(Nc1ccc([N+](=O)[O-])cc1Cl)c1cc(Cl)ccc1O | inactive | –
CC1(C)C(C=C(Cl)Cl)C1C(=O)OCc1cccc(Oc2ccccc2)c1 (stereo not given) | inactive | –
